From PubChem BioAssay (NCI)
About 83,000 compounds went through this panel and 20% of them were active in at least one assay; those are over-represented in the sample as a whole.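 Interpretation: 100, growth as untreated; towards 0, rising growth inhibition; 0, no net growth; 0 to -100, cell death. Compounds scoring below 10 were considered active.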 Unmarked numbers belong to inactive results. Calls of active or inactive are those of the source.

Experiments:
Test in all cases: NCI-60 one-dose screen, 48 h (100 = growth as untreated, 0 = no growth, -100 = all killed)
Conditions in all cases: 10 µM unless noted
T-47D breast = test system: T-47D breast
BT-549 breast = test system: BT-549 breast
MDA-MB-435 melanoma = test system: MDA-MB-435 melanoma
SW-620 colon = test system: SW-620 colon
MCF7 breast = test system: MCF7 breast
HCT-116 colon = test system: HCT-116 colon
HCC-2998 colon = test system: HCC-2998 colon
KM12 colon = test system: KM12 colon

`O=C(NOC(=O)c1ccccc1)c1ccccc1` gave a growth (T-47D breast) of 101%, a growth (BT-549 breast) of 107% and a growth (MDA-MB-435 melanoma) of 96.4%. It also gave a growth (SW-620 colon) of 93.8%, a growth (MCF7 breast) of 107% and a growth (HCT-116 colon) of 95.7%. It also gave a growth (HCC-2998 colon) of 112% and a growth (KM12 colon) of 101%.

For `Cc1nnc(N/N=C/c2ccc([N+](=O)[O-])o2)[nH]c1=O`, the growth (T-47D breast) was -6.92% (active), the growth (BT-549 breast) was -22.1% (active) and the growth (MDA-MB-435 melanoma) was 12%. For the same compound, the growth (SW-620 colon) was 18.7%, the growth (MCF7 breast) was 3.92% (active) and the growth (HCT-116 colon) was 9.54% (active). The growth (HCC-2998 colon) was 22.2% and the growth (KM12 colon) was 14.2%.

In the case of `C(=N\Nc1ccc2ccccc2n1)/c1ccccn1`, the growth (T-47D breast) is reported as 18.9%, the growth (BT-549 breast) is reported as 43.9% and the growth (MDA-MB-435 melanoma) is reported as 37.5%. The growth (SW-620 colon) was 23.5%, the growth (MCF7 breast) was 15.9% and the growth (HCT-116 colon) was 18.4%. For the same compound, the growth (HCC-2998 colon) was 17.1% and the growth (KM12 colon) was 29.1%.

For `Nc1nc(N)c2cc(Sc3cccc(C(F)(F)F)c3)ccc2n1`, the growth (T-47D breast) was 45%, the growth (BT-549 breast) was 50.3% and the growth (MDA-MB-435 melanoma) was 28.8%. For the same compound, the growth (SW-620 colon) was 22.5%, the growth (MCF7 breast) was 23.9% and the growth (HCT-116 colon) was 15%. For the same compound, the growth (HCC-2998 colon) was -57.2% (active) and the growth (KM12 colon) was 24.8%.

With `C/C(=N/NC(N)=S)c1ccc(C)cc1` the growth (T-47D breast) was 22%, the growth (BT-549 breast) was 105% and the growth (MDA-MB-435 melanoma) was 96.1%. The growth (SW-620 colon) was 75.3%, the growth (MCF7 breast) was 25.6% and the growth (HCT-116 colon) was 8.6% (active). For the same compound, the growth (HCC-2998 colon) was 110% and the growth (KM12 colon) was 104%.

`CCc1cnc2ccccc2c1/C=C/c1ccc(N(C)C)cc1` was tested, and the growth (T-47D breast) was 31.3%, the growth (BT-549 breast) was 49.8% and the growth (MDA-MB-435 melanoma) was 7.56% (active). It also gave a growth (SW-620 colon) of 32.1%, a growth (MCF7 breast) of 20% and a growth (HCT-116 colon) of 24.6%. It also gave a growth (HCC-2998 colon) of 68.4% and a growth (KM12 colon) of 25.5%.

In the case of `O=C1C=CC(=O)N1c1cccc2c1CCCC2`, the growth (T-47D breast) is reported as 86.5%, the growth (BT-549 breast) is reported as 112% and the growth (MDA-MB-435 melanoma) is reported as 88.5%. The growth (SW-620 colon) was 99.6%, the growth (MCF7 breast) was 88.3% and the growth (HCT-116 colon) was 95%. It also gave a growth (HCC-2998 colon) of 118% and a growth (KM12 colon) of 109%.

For `CC(C)Nc1ccc(Nc2ccc(NC(C)C)cc2)cc1`, the growth (T-47D breast) was 31.9%, the growth (BT-549 breast) was 53.2% and the growth (MDA-MB-435 melanoma) was 51.4%. The growth (SW-620 colon) was 47.9%, the growth (MCF7 breast) was 28.9% and the growth (HCT-116 colon) was 25.7%. For the same compound, the growth (HCC-2998 colon) was 61.2% and the growth (KM12 colon) was 29.3%.

`N=C(N)Sc1cccc[n+]1[O-]` showed a growth (T-47D breast) of 63.1%, a growth (BT-549 breast) of 80.3% and a growth (MDA-MB-435 melanoma) of 62.9%. The growth (SW-620 colon) was 46.9%, the growth (MCF7 breast) was 14.6% and the growth (HCT-116 colon) was 9.31% (active). It also gave a growth (HCC-2998 colon) of 74.7% and a growth (KM12 colon) of 55.1%.

With `CC(=O)OC1CC2CCC1(C)C2(C)C` (centres undefined) the growth (T-47D breast) was 99.2%, the growth (BT-549 breast) was 112% and the growth (MDA-MB-435 melanoma) was 96.4%. For the same compound, the growth (SW-620 colon) was 98.1%, the growth (MCF7 breast) was 103% and the growth (HCT-116 colon) was 107%. It also gave a growth (HCC-2998 colon) of 108% and a growth (KM12 colon) of 104%.

`CCOc1ccc(C(C[N+](=O)[O-])Sc2ccccc2N)cc1` (centres undefined) was tested, and the growth (T-47D breast) was 42.8%, the growth (BT-549 breast) was -74.9% (active) and the growth (MDA-MB-435 melanoma) was 3.44% (active). The growth (SW-620 colon) was -40.4% (active), the growth (MCF7 breast) was 0.363% (active) and the growth (HCT-116 colon) was -55.6% (active). The growth (HCC-2998 colon) was -82.3% (active) and the growth (KM12 colon) was -51.3% (active).

With `CCOc1ccc2c(c1)/C(=C\C=C\C1CC(C)C3CC(OCC)CCC3N1CC)CC(C)N2CC` (centres undefined) the growth (T-47D breast) was 9.32% (active), the growth (BT-549 breast) was 0.574% (active) and the growth (MDA-MB-435 melanoma) was -20.6% (active). The growth (SW-620 colon) was 17.1%, the growth (MCF7 breast) was 3.06% (active) and the growth (HCT-116 colon) was 10.7%. The growth (HCC-2998 colon) was 28.5% and the growth (KM12 colon) was 0.998% (active).

For `c1csc(-c2[nH]nc3c2CCc2ccccc2-3)c1`, the growth (T-47D breast) was -61.7% (active), the growth (BT-549 breast) was 98.5% and the growth (MDA-MB-435 melanoma) was 104%. The growth (SW-620 colon) was 106%, the growth (MCF7 breast) was 5.26% (active) and the growth (HCT-116 colon) was 99.1%. For the same compound, the growth (HCC-2998 colon) was 43.6% and the growth (KM12 colon) was 23.5%.

Compound `O=C(c1ccccc1)N(CCCl)C(=O)N(CCCl)C(=O)c1ccccc1` has a growth (T-47D breast) of 86%, a growth (BT-549 breast) of 100% and a growth (MDA-MB-435 melanoma) of 102%. For the same compound, the growth (SW-620 colon) was 110%, the growth (MCF7 breast) was 101% and the growth (HCT-116 colon) was 90%. It also gave a growth (HCC-2998 colon) of 104% and a growth (KM12 colon) of 102%.

`Cn1c(-c2ccccc2)c(/C=C/C2=[N+](C)c3ccccc3C2(C)C)c2ccccc21` was tested, and the growth (T-47D breast) was -3.22% (active), the growth (BT-549 breast) was 22.1% and the growth (MDA-MB-435 melanoma) was 2.09% (active). The growth (SW-620 colon) was 14.3%, the growth (MCF7 breast) was 4.58% (active) and the growth (HCT-116 colon) was 9.76% (active). For the same compound, the growth (HCC-2998 colon) was 27% and the growth (KM12 colon) was -22.8% (active).

Work on `CCOc1cc(F)c([N+](=O)[O-])cc1[N+](=O)[O-]` yielded a growth (T-47D breast) of 24.5%, a growth (BT-549 breast) of 87.3% and a growth (MDA-MB-435 melanoma) of 37.2%. For the same compound, the growth (SW-620 colon) was 19.8%, the growth (MCF7 breast) was 15.9% and the growth (HCT-116 colon) was 9.26% (active). For the same compound, the growth (HCC-2998 colon) was 98.7% and the growth (KM12 colon) was -44.7% (active).

For `CN(C)c1ccc(/C=C/c2nccc3ccccc23)cc1`, the growth (T-47D breast) was 40.2%, the growth (BT-549 breast) was 84.1% and the growth (MDA-MB-435 melanoma) was 55.7%. The growth (SW-620 colon) was 84.1%, the growth (MCF7 breast) was 30.6% and the growth (HCT-116 colon) was 81.5%. The growth (HCC-2998 colon) was 82.9% and the growth (KM12 colon) was 73.3%.

`CC(C)(C)c1ccc(O)c(Br)c1` gave a growth (T-47D breast) of 103%, a growth (BT-549 breast) of 102% and a growth (MDA-MB-435 melanoma) of 92.1%. For the same compound, the growth (SW-620 colon) was 92.4%, the growth (MCF7 breast) was 95.3% and the growth (HCT-116 colon) was 93.2%. For the same compound, the growth (HCC-2998 colon) was 98% and the growth (KM12 colon) was 104%.

`c1ccc(C2NCCNC2c2ccccc2)cc1` (centres undefined) gave a growth (T-47D breast) of 104%, a growth (BT-549 breast) of 103% and a growth (MDA-MB-435 melanoma) of 102%. The growth (SW-620 colon) was 101%, the growth (MCF7 breast) was 103% and the growth (HCT-116 colon) was 104%. For the same compound, the growth (KM12 colon) was 110%.

For `CCC1C[N+]2=C(c3cc(OC)c(OC)cc3CC2)c2c1cc1n2CCc2cc(OC)c(OC)cc2-1` (centres undefined), the growth (T-47D breast) was 6.69% (active), the growth (BT-549 breast) was 26.7% and the growth (MDA-MB-435 melanoma) was 5.51% (active). For the same compound, the growth (SW-620 colon) was 48.8%, the growth (MCF7 breast) was 9.71% (active) and the growth (HCT-116 colon) was 40.4%. The growth (HCC-2998 colon) was 34% and the growth (KM12 colon) was 7.73% (active).

With `OC(Cc1cc(CC(O)(C(F)(F)F)C(F)(F)F)nc(CC(O)(C(F)(F)F)C(F)(F)F)c1)(C(F)(F)F)C(F)(F)F` the growth (T-47D breast) was -1.31% (active), the growth (BT-549 breast) was 11.3% and the growth (MDA-MB-435 melanoma) was 0.574% (active). The growth (SW-620 colon) was 14.6%, the growth (MCF7 breast) was 4.14% (active) and the growth (HCT-116 colon) was 3.99% (active). For the same compound, the growth (HCC-2998 colon) was 23.9% and the growth (KM12 colon) was 1.25% (active).

Work on `CCCCC(C=O)(C=C=C(C)C)CC` (centres undefined) yielded a growth (T-47D breast) of 111%, a growth (BT-549 breast) of 103% and a growth (MDA-MB-435 melanoma) of 99.1%. The growth (SW-620 colon) was 106%, the growth (MCF7 breast) was 90.9% and the growth (HCT-116 colon) was 106%. The growth (HCC-2998 colon) was 109% and the growth (KM12 colon) was 109%.

Compound `CCc1cccc(CC)c1N1C(=O)C=CC1=O` has a growth (T-47D breast) of 102%, a growth (BT-549 breast) of 116% and a growth (MDA-MB-435 melanoma) of 111%. For the same compound, the growth (SW-620 colon) was 108%, the growth (MCF7 breast) was 110% and the growth (HCT-116 colon) was 88.5%. The growth (HCC-2998 colon) was 117% and the growth (KM12 colon) was 110%.

In the case of `CCCC[n+]1c(/C=C\c2c(OC)cc(OC)cc2OC)ccc2ccccc21`, the growth (T-47D breast) is reported as -3.69% (active), the growth (BT-549 breast) is reported as 15.5% and the growth (MDA-MB-435 melanoma) is reported as -41.2% (active). The growth (SW-620 colon) was 5.08% (active), the growth (MCF7 breast) was 4.3% (active) and the growth (HCT-116 colon) was 2.83% (active). The growth (HCC-2998 colon) was 2.5% (active) and the growth (KM12 colon) was -78.6% (active).

`O=[N+]([O-])c1ccc(C2N(Cc3ccc(Cl)cc3)CCN2Cc2ccc(Cl)cc2)cc1` was tested, and the growth (T-47D breast) was 90%, the growth (BT-549 breast) was 98.2% and the growth (MDA-MB-435 melanoma) was 91.5%. The growth (SW-620 colon) was 98.1%, the growth (MCF7 breast) was 87.3% and the growth (HCT-116 colon) was 72.8%. For the same compound, the growth (HCC-2998 colon) was 95.4% and the growth (KM12 colon) was 101%.
